Screening results deposited in PubChem BioAssay by National Center for Advancing Translational Sciences (NCATS).
Menin-MLL TR inh – displaces Texas Red mutant MLL peptide from human menin | Menin + Texas Red MLL mutant peptide, fluorescence polarization | Potency, µM (highest dose often 61.6 µM), for inactives: at the highest dose FP activity change, negative = inhibition, usual class: inhibitors | actives 0.23% (n = 270,000); active = well fitted inhibition curve with a large enough effect in the polarisation, with a control signal flat, not every such curve was filed as active; inconclusive = small, poorly fitted or top-dose-only effect, or effect the other way, or a change in a side signal; inactive = no such curve, though single readings can be large or run the other way; the % refers to the polarisation; note: potency is the fitted concentration of half-maximal effect; % of control where 0% means no effect
Target sequence (O00255 whole entry, looked up): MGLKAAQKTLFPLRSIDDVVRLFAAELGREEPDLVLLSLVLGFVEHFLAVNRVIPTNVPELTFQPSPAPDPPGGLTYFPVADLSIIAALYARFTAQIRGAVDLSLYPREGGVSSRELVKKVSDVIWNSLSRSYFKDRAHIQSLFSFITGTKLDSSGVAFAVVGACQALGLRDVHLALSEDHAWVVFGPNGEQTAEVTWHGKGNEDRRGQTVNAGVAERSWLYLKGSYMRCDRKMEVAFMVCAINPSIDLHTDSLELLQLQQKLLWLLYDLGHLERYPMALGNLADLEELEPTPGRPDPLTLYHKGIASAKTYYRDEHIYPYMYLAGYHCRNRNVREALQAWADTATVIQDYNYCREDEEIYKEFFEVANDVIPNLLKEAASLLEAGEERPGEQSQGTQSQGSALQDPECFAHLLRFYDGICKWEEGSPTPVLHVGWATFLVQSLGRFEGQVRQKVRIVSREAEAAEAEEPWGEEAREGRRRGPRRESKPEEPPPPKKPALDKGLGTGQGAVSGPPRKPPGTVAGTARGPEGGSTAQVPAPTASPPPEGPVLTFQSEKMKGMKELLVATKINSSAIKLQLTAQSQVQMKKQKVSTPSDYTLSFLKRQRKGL
RGS12 GoLoco inh – inhibitors of human Gai1-RGS12 GoLoco interaction (red fluorophore); P63096; Gai1:RGS12 GoLoco peptide FP, rhodamine, 10 min; Potency, µM (doses to about 61.6 µM), inactives show top-dose activity, negative = inhibition, hits mostly inhibitors; actives 0.44% (n = 230,000); AID 880; active = well fitted inhibition curve with a large enough effect, not every such curve was filed as active; inactive = no such curve, though single readings can be large or run the other way; note: potency is the fitted concentration of half-maximal effect; % is set by controls: 0 for no effect and ±100 for the full control effect; nearly all actives have a fitted effect of over 30% in size
Menin MLL FP FL – inhibitors of human menin-MLL interaction, wild-type MLL peptide; AID 1766; FP activity change, % at 61.4 µM; 290,000 tested, under 10 active; Fluorescence polarization, fluorescein-MLL peptide displacement from menin; active = well fitted curve in the direction sought with a large enough effect in the polarisation, not every such curve was filed as active; inconclusive = small, poorly fitted or top-dose-only effect, or effect the other way, or a change in a side signal; inactive = no such curve, though single readings can be large or run the other way; the % refers to the polarisation; note: % of control where 0% means no effect
MLL CXXC-DNA inh – MLL CXXC-DNA interaction inhibition; Q03164; MLL-CXXC / FITC-HOXA9 DNA fluorescence polarization; Potency, µM (doses to about 115 µM), for the others: top-dose activity change, negative = inhibition, usual class: inhibitors; actives 0.037% (n = 290,000); active = well fitted inhibition curve with a large enough effect in the polarisation, with a control signal flat, not every such curve was filed as active; inconclusive = small, poorly fitted or top-dose-only effect, or effect the other way, or a change in a side signal; inactive = no such curve, though single readings can be large or run the other way; the % refers to the polarisation; note: potency is the fitted concentration of half-maximal effect
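Fluorescence polarization: 7 uM MLL-CXXC (stock) preincubated 5 min with compounds, then 50 nM fluorescein-HOX-A9 DNA (stock) added; 30 min ambient. Buffer 50 mM Tris-HCl pH 7.5, 50 mM NaCl, 1 mM DTT, 0.05% BSA.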
MLL CXXC FP-Fl – MLL CXXC-DNA interaction inhibition, fluorescein FP; MLL CXXC-DNA binding, fluorescein FP; actives 70% (n = 200); Potency, µM (highest dose often 345 µM), without a hit: top-dose activity change, negative = inhibition, actives largely listed as inhibitors; shares compounds with MLL CXXC-DNA inh; AID 624160; note: potency is the fitted concentration of half-maximal effect; nearly all actives have a fitted effect of over 80% in size
MLL CXXC TxRed – disrupts human MLL CXXC domain binding to DNA, Texas Red | shares compounds with MLL CXXC-DNA inh | MLL CXXC-DNA binding, Texas Red fluorescence polarization | Potency, µM (doses to about 345 µM), for the others: at the highest dose activity change, negative = inhibition, usual class: inhibitors | actives 40% (n = 200); note: potency is the fitted concentration of half-maximal effect; % is set by controls: 0 for no effect and ±100 for the full control effect; nearly all actives have a fitted effect of over 75% in size
MLL CXXC HTRF – inhibitors of human MLL CXXC domain-DNA interaction, HTRF format. shares compounds with MLL CXXC-DNA inh. MLL CXXC-DNA binding, HTRF, biochemical. Potency, µM (series often up to 172 µM), inactives show at the highest dose activity change, negative = inhibition, usual class: inhibitors. actives 30% (n = 210); note: % is set by controls: 0 for no effect and ±100 for the full control effect; nearly all actives have a fitted effect of over 80% in size
The depositor's hits bear a star; ? = inconclusive; · = no result shown; ! = repeats disagree; [ ] = remark or other dose. This is one part of a sample in which hits are shown more often than they occur. Unless noted, calls come from the whole dose curve; as a rule, active = well fitted inhibition curve with a large enough effect; inconclusive = small, poorly fitted or top-dose-only effect; inactive = no such curve, though single readings can be large or run the other way.

SMILES	Menin-MLL TR inh	RGS12 GoLoco inh	Menin MLL FP FL	MLL CXXC-DNA inh	MLL CXXC FP-Fl	MLL CXXC TxRed	MLL CXXC HTRF
O=C1NN(c2ccccc2)C(=O)/C1=C/c1ccc(-c2ccc(C(=O)O)cc2)o1	?	·	21.6	31.6µM*	89.5µM*	142µM*	?
COc1cc2c(c(OC)c1OC)-c1ccc(OC)c(=O)cc1[C@@H](NC=O)CC2	5.2%	·	0.3	·	·	·	·
COc1cc(C=C2C(=O)c3ccccc3C2=O)cc(OC)c1OC	14.1%	68.8%	?	35.5µM*	44.8µM*	142µM*	96.8µM*
COc1ccc(N2CCN(CC(O)COC(c3ccccc3)c3ccccc3)CC2)cc1 (configuration not stated)	-11.0%	·	0.4	7.5%	·	·	·
Nc1cc2c3c(cccc3c1)C(=O)N(CCN1CCCC1)C2=O	-17.3%	-19.9%	?	7.94µM*	142µM*	?	87.4%
COC(=O)C=P(c1ccccc1)(c1ccccc1)c1ccccc1	5.0%	-3.5%	-0.6	·	·	·	·
COc1ccccc1N=Nc1ccc(O)c2ncccc12	?	·	-2.1	-19.8%	·	·	·
O=C(CSc1nnnn1-c1ccccc1)Nc1ncc(Cc2ccccc2Cl)s1	-0.1%	10.3%	4.4	-4.7%	·	·	·
CCN(CC)CCN1C(=O)c2cccc3cc(N)cc(c23)C1=O	1.1%	21.4%[14.2 µM]	?	35.5µM*	89.5µM*	?	97.4%
COC(=O)C1C[C@@H]2C3=C(C(=O)[C@@](C)(NC(=O)c4ccccc4)C3[C@H](C(=O)OC)C1)[C@H](C)n1c(=O)n(-c3ccccc3)c(=O)n12 (some centres not stated)	-8.5%	·	7.7	·	·	·	·
CC1=NOC(=O)/C1=C\c1ccc(-c2ccc(Cl)c(C(=O)O)c2)o1	39.4%	-9.4%	18.9	?	20µM*	89.5µM*	48.5µM*
O=C1c2c(O)ccc(O)c2C(=O)c2c(NCCNCCO)ccc(NCCNCCO)c21	?	14.1%	?	?	6.79µM*	12.1µM*	7.35µM*
COc1cc(C=C2C(=O)c3ccccc3C2=O)cc(OC)c1	·	-2.6%	5.0	?	·	·	·
Cc1ccc(N2C(=O)C3CC(c4ccccc4)=C4C5C=CC(C6C(=O)N(c7ccc(C)cc7)C(=O)C56)C4C3C2=O)cc1 (configuration not stated)	-8.0%	5.3%	-3.8	5.8%	·	·	·
CC1=NN(c2ccc(Cl)c(C(=O)O)c2)C(=O)/C1=C\c1ccc(-c2ccc(C(=O)O)cc2)o1	?	-3.8%	2.0	?	28.3µM*	12.3%	-57.8%
CC(=O)OCC(CO)OC(C)=O (configuration not stated) (tested in a mixture with another compound)	-18.6%	·	-8.4	·	·	·	·
CCC(=O)Nc1cc2nn(-c3ccc(OC)cc3)nc2cc1C	3.0%	1.1%	5.0	-6.6%	·	·	·
NC(=O)C(c1ccccc1)(c1ccccc1)[C@@H]1CCN(CCc2ccc3c(c2)CCO3)C1	-5.9%	·	3.5	-6.0%	·	·	·
CCOC(=O)/C(C#N)=C1\SS/C(=C(/C#N)C(=O)OCC)S1	?	-20.6%	?	17.8µM*	25.2µM*	63.3µM*	4.85µM*
CC(=O)OCCCN1C(=O)c2cccc3cc(Br)cc(c23)C1=O	-21.6%	·	-1.3	-6.0%	·	·	·
CO[C@H](C(=O)[C@@H](O)[C@@H](C)O)C1Cc2cc3cc(O[C@H]4C[C@@H](O[C@H]5C[C@@H](O)[C@H](O)[C@@H](C)O5)[C@@H](O)[C@@H](C)O4)c(C)c(O)c3c(O)c2C(=O)[C@H]1O[C@H]1C[C@@H](O[C@H]2C[C@@H](O[C@H]3C[C@](C)(O)[C@H](O)[C@@H](C)O3)[C@H](O)[C@@H](C)O2)[C@H](O)[C@@H](C)O1 (some centres not stated)	-8.4%	·	?	39.8µM*	25.9%	17.4%	83.0%
CC(C)C1OC2(C)OC(=N)C1(C#N)C(C#N)(C#N)C2c1ccccc1 (configuration not stated)	2.9%	-21.6%	?	17.8µM*	89.5µM*	44.8µM*	14.8%
CCN(CC)c1ccc2cc(-c3nc(-c4ccc(OC)cc4)cs3)c(=O)oc2c1	21.0%	51.4%	?	?	0.448µM*	?	-5.4%
COc1ccc(/C=C2/SC(=S)NC2=O)cc1OCc1ccccc1	?	·	8.5	?	?	22.2%	29.6%
Cc1cc2nc(C)c(=O)n(C)c2cc1C	8.5%	1.0%	-2.7	2.9%	·	·	·
SMILES	Menin-MLL TR inh	RGS12 GoLoco inh	Menin MLL FP FL	MLL CXXC-DNA inh	MLL CXXC FP-Fl	MLL CXXC TxRed	MLL CXXC HTRF
COc1cc(C=C2C(=O)c3ccccc3C2=O)ccc1O	·	56.1%	13.1	?	28.3µM*	?	50.7%
CC(=O)OCCn1c2nc(=O)[nH]c(=O)c-2nc2cc(C)c(C)cc21	-2.0%	14.1µM*	?	?	1.79µM*	2.4%	13.6%
CC1(C)OC(=O)C(=Cc2ccc(-c3ccc(Cl)c(C(=O)O)c3)o2)C(=O)O1	23.6%	4.3%	9.2	28.2µM*	15.9µM*	56.5µM*	38.5µM*
Cc1cc(CCC(=O)O)c(C)cc1CCC(=O)O	9.0%	-5.4%	3.8	-3.2%	·	·	·
C[C@H](C(=O)c1ccccc1)C(c1ccccc1)N1CCOCC1 (some centres not stated)	·	0.6%[14.2 µM]	·	·	·	·	·
CCCC(=O)OC[C@@H](OC(=O)CCC)[C@@H](OC(=O)CCC)[C@H](Cn1c2nc(=O)[nH]c(=O)c-2nc2cc(C)c(C)cc21)OC(=O)CCC	-21.0%	·	?	?	14.2µM*	?	22.6%
CC1CCC2C(=O)OC(CO)CN2C1c1ccc(Br)cc1 (configuration not stated)	-8.3%[11.7 µM]	·	-4.5[11.7 µM]	·	·	·	·
Cc1ccc(C(=O)Nc2ccc(S(=O)(=O)O)c3cc(S(=O)(=O)O)cc(S(=O)(=O)O)c23)cc1NC(=O)c1cccc(NC(=O)Nc2cccc(C(=O)Nc3cc(C(=O)Nc4ccc(S(=O)(=O)O)c5cc(S(=O)(=O)O)cc(S(=O)(=O)O)c45)ccc3C)c2)c1	57.1%	116.9%	10.9	7.94µM*	20µM*	22.5µM*!	4.85µM*
Cc1ccc(-c2nc3ccccc3s2)cc1NC(=S)NC(=O)/C=C/c1ccco1	?	4.1%	9.6	4.6%	·	·	·
COC(C(=O)C(O)C(C)O)C1Cc2cc3cc(OC4CC(OC5CC(O)C(O)C(C)O5)C(O)C(C)O4)c(C)c(O)c3c(O)c2C(=O)C1OC1CC(OC2CC(OC3CC(C)(O)C(O)C(C)O3)C(O)C(C)O2)C(O)C(C)O1 (configuration not stated)	-6.3%	·	?	?	·	·	72.1%
O=C1c2cccc3cc([N+](=O)[O-])cc(c23)C(=O)N1CCN1CCCC1	-12.2%	0.8%	?	?	·	·	·
